Test results from the supplement of paper PMC8728848.
The sample as a whole holds a higher share of the strongest signals than the screen did.

Tests used:
Test in all cases: glycan array binding signal (z-score within array); higher = stronger binding
Conditions in all cases: glycan notation: IUPAC condensed, linker removed
[1] = target: Fuc(a1-2)Gal(b1-3)[Fuc(a1-4)]GlcNAc(b1-2)Man(a1-3)[Fuc(a1-2)Gal(b1-3)[Fuc(a1-4)]GlcNAc(b1-2)Man(a1-3)]Man(b1-4)GlcNAc(b1-4)GlcNAc
Outline: (§1)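 The Consortium for Functional Glycomics database supplied 3228 glycan arrays, of which those lacking an available protein sequence were dropped. The binding signal, a within-array Z-score, was averaged across arrays of the same protein sequence and across linkers. Negative scores can be read as non-binding.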

[2] = target: Fuc(a1-2)Gal(b1-3)[Fuc(a1-4)]GlcNAc(b1-2)Man(a1-6)[Fuc(a1-2)Gal(b1-3)[Fuc(a1-4)]GlcNAc(b1-2)Man(a1-3)]Man(b1-4)GlcNAc(b1-4)[Fuc(a1-6)]GlcNAc
Outline: as §1

[3] = target: Fuc(a1-2)Gal(b1-4)GlcNAc(b1-3)Gal(b1-4)GlcNAc(b1-3)Gal(b1-4)GlcNAc
Outline: as §1

[4] = target: Fuc(a1-2)Gal(b1-4)[Fuc(a1-3)]GlcNAc(b1-2)Man(a1-3)[Fuc(a1-2)Gal(b1-4)[Fuc(a1-3)]GlcNAc(b1-2)Man(a1-6)]Man(b1-4)GlcNAc(b1-4)[Fuc(a1-6)]GlcNAc
Outline: as §1

[5] = target: Fuc(a1-2)Gal(b1-4)[Fuc(a1-3)]GlcNAc(b1-3)Gal(b1-4)[Fuc(a1-3)]GlcNAc
Outline: as §1

[6] = target: Fuc(a1-2)Gal(b1-4)[Fuc(a1-3)]GlcNAc(b1-3)GalNAc
Outline: as §1

[7] = target: Fuc(a1-2)Gal6S(b1-3)GlcNAc6S
Outline: as §1

[8] = target: Fuc(a1-2)[Gal(a1-3)]Gal(b1-4)GlcNAc(b1-3)GalNAc
Outline: as §1

[9] = target: Fuc(a1-2)[Gal(a1-3)]Gal(b1-4)GlcNAc(b1-6)GalNAc
Outline: as §1

[10] = target: Fuc(a1-2)[GalNAc(a1-3)]Gal(b1-3)GlcNAc(b1-3)GalNAc
Outline: as §1

[11] = target: Fuc(a1-2)[GalNAc(a1-3)]Gal(b1-4)GlcNAc(b1-3)Gal(b1-4)GlcNAc
Outline: as §1

[12] = target: Fuc(a1-2)[GalNAc(a1-3)]Gal(b1-4)GlcNAc(b1-3)[Fuc(a1-2)[GalNAc(a1-3)]Gal(b1-4)GlcNAc(b1-6)]GalNAc
Outline: as §1

Fuc(b1-3)GlcNAc = target: Fuc(b1-3)GlcNAc
Outline: as §1

Gal(a1-3)Gal(b1-3)GlcNAc = target: Gal(a1-3)Gal(b1-3)GlcNAc
Outline: as §1

[13] = target: Gal(a1-3)Gal(b1-3)[Fuc(a1-4)]GlcNAc(b1-2)Man(a1-3)[Gal(a1-3)Gal(b1-3)[Fuc(a1-4)]GlcNAc(b1-2)Man(a1-6)]Man(b1-4)GlcNAc(b1-4)GlcNAc
Outline: as §1

Gal(a1-3)Gal(b1-4)GlcNAc = target: Gal(a1-3)Gal(b1-4)GlcNAc
Outline: as §1

[14] = target: Gal(a1-4)Gal(b1-4)GlcNAc(b1-3)Gal(b1-4)Glc
Outline: as §1

[15] = target: Gal(b1-3)Gal(b1-4)GlcNAc(b1-2)Man(a1-3)[Gal(b1-3)Gal(b1-4)GlcNAc(b1-2)Man(a1-6)]Man(b1-4)GlcNAc(b1-4)GlcNAc
Outline: as §1

Gal(b1-3)GalNAc = target: Gal(b1-3)GalNAc
Outline: as §1

[16] = target: Gal(b1-3)GalNAc(b1-3)Gal(a1-4)Gal(b1-4)Glc
Outline: as §1

Gal(b1-4)Glc6S = target: Gal(b1-4)Glc6S
Outline: as §1

[17] = target: Gal(b1-4)GlcNAc(b1-2)[Gal(b1-4)GlcNAc(b1-4)]Man(a1-3)[GlcNAc(b1-4)][Gal(b1-4)GlcNAc(b1-2)Man(a1-6)]Man(b1-4)GlcNAc(b1-4)GlcNAc
Outline: as §1

[18] = target: Gal(b1-4)GlcNAc(b1-3)Gal(b1-4)GlcNAc(b1-2)[Gal(b1-4)GlcNAc(b1-3)Gal(b1-4)GlcNAc(b1-6)]Man(a1-6)[Gal(b1-4)GlcNAc(b1-3)Gal(b1-4)GlcNAc(b1-2)Man(a1-3)]Man(b1-4)GlcNAc(b1-4)[Fuc(a1-6)]GlcNAc
Outline: as §1

[19] = target: Gal(b1-4)GlcNAc(b1-3)Gal(b1-4)GlcNAc(b1-3)Gal(b1-4)GlcNAc(b1-2)[Gal(b1-4)GlcNAc(b1-3)Gal(b1-4)GlcNAc(b1-3)Gal(b1-4)GlcNAc(b1-6)]Man(a1-6)[Gal(b1-4)GlcNAc(b1-3)Gal(b1-4)GlcNAc(b1-3)Gal(b1-4)GlcNAc(b1-2)Man(a1-3)]Man(b1-4)GlcNAc(b1-4)[Fuc(a1-6)]GlcNAc
Outline: as §1

[20] = target: Gal(b1-4)GlcNAc(b1-3)Gal(b1-4)GlcNAc(b1-3)Gal(b1-4)GlcNAc(b1-3)Gal(b1-4)GlcNAc(b1-3)Gal(b1-4)GlcNAc(b1-2)Man(a1-3)[Gal(b1-4)GlcNAc(b1-3)Gal(b1-4)GlcNAc(b1-3)Gal(b1-4)GlcNAc(b1-3)Gal(b1-4)GlcNAc(b1-3)Gal(b1-4)GlcNAc(b1-2)Man(a1-6)]Man(b1-4)GlcNAc(b1-4)GlcNAc
Outline: as §1

[21] = target: Gal(b1-4)GlcNAc(b1-3)Gal(b1-4)GlcNAc(b1-6)[Gal(b1-3)]GalNAc
Outline: as §1

Gal3S(b1-3)GalNAc = target: Gal3S(b1-3)GalNAc
Outline: as §1

Gal3S(b1-4)Glc6S = target: Gal3S(b1-4)Glc6S
Outline: as §1

[22] = target: Gal3S(b1-4)[Fuc(a1-3)]GlcNAc
Outline: as §1

Gal4S(b1-4)GlcNAc = target: Gal4S(b1-4)GlcNAc
Outline: as §1

B1: Gal 10 (Homo sapiens), Q05315 (protein)
chain: MSLLPVPYTEAASLSTGSTVTIKGRPLVCFLNEPYLQVDFHTEMKEESDIVFHFQVCFGRRVVMNSREYGAWKQQVESKNMPFQDGQEFELSISVLPDKYQVMVNGQSSYTFDHRIKPEAVKMVQVWRDISLTKFNVSYLKR
glycan array binding signal (z-score) [1]: 0.078
glycan array binding signal (z-score) [2]: 0.81
glycan array binding signal (z-score) [3]: -0.692
glycan array binding signal (z-score) [4]: -0.642
glycan array binding signal (z-score) [5]: -1.35
glycan array binding signal (z-score) [6]: 2.13
glycan array binding signal (z-score) [7]: 0.571
glycan array binding signal (z-score) [8]: -0.339
glycan array binding signal (z-score) [9]: 1.28
glycan array binding signal (z-score) [10]: 0.64
glycan array binding signal (z-score) [11]: -0.116
glycan array binding signal (z-score) [12]: 3.88
glycan array binding signal (z-score) (Fuc(b1-3)GlcNAc): 0.585
glycan array binding signal (z-score) (Gal(a1-3)Gal(b1-3)GlcNAc): -0.317
glycan array binding signal (z-score) [13]: 0.703
glycan array binding signal (z-score) (Gal(a1-3)Gal(b1-4)GlcNAc): 0.105
glycan array binding signal (z-score) [14]: -0.109
glycan array binding signal (z-score) [15]: -0.754
glycan array binding signal (z-score) (Gal(b1-3)GalNAc): 0.117
glycan array binding signal (z-score) [16]: -0.196
glycan array binding signal (z-score) (Gal(b1-4)Glc6S): -0.347
glycan array binding signal (z-score) [17]: -0.708
glycan array binding signal (z-score) [18]: 2.23
glycan array binding signal (z-score) [19]: 5.64
glycan array binding signal (z-score) [20]: 3.23
glycan array binding signal (z-score) [21]: 3.3
glycan array binding signal (z-score) (Gal3S(b1-3)GalNAc): -0.157
glycan array binding signal (z-score) (Gal3S(b1-4)Glc6S): 0.08
glycan array binding signal (z-score) [22]: -0.495
glycan array binding signal (z-score) (Gal4S(b1-4)GlcNAc): -0.269
